In PubChem BioAssay (EPA / NIEHS):
Activity calls are given as the source filed them. How the source made its calls: active means hit-call score of the fitted dose curve at least 0.9, where 1 is the maximum; inactive means score below 0.9.

Legend:
[1] = APR_HepG2_P-H2AX_72hr: Apredica 72-hour HepG2 Assay for H2AX Phosphorylation (AID 2282916); details: imaging, actives raise or lower the signal;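 further: phospho-histone H2A.x immunostain intensity per cell marking DNA damage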
How it was run: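 Following 72 hr treatment with 0.39–200 uM compound, HepG2 cells were formaldehyde-fixed, permeabilized and stained for phospho-H2A.x; signal was measured by high-content imaging and fitted bidirectionally against DMSO controls.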

[2] = APR_HepG2_MitoMembPot_72hr: Apredica 72-hour HepG2 Assay for Mitochondrial Membrane Potential (AID 2282917); details: imaging, actives raise or lower the signal
How it was run: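 Membrane potential read by MitoTracker Red CMXRos (250 nM, 30 min, pre-fixation) fluorescence imaging of HepG2 after 72 hr exposure. Ten concentrations, 0.39–200 uM, duplicate wells, 0.5% DMSO; fitted in both directions against DMSO baseline.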

[3] = APR_HepG2_MitoticArrest_72hr: Apredica 72-hour HepG2 Assay for Mitotic Arrest (AID 2282918); details: high-content imaging, actives raise or lower the signal
How it was run: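 HepG2 cells were exposed for 72 hr to compound at 0.39–200 uM (10 concentrations, duplicate) in 0.5% v/v DMSO, fixed in 3.7% formaldehyde, immunostained for phospho-histone H3 with Hoechst 33342 and imaged by high-content fluorescence; bidirectional fits versus DMSO.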

[4] = APR_HepG2_StressKinase_72hr: Apredica 72-hour HepG2 Assay for Stress Kinase (AID 2282921); details: HepG2 stress kinase (phospho-c-Jun) imaging, actives raise or lower the signal
How it was run: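 Fluorescence intensity of Cy3-tagged anti-phospho-c-Jun antibody, quantified per cell from Hoechst-defined nuclei across six images per well, served as the read-out following 72 h exposure (0.39–200 uM, 0.5% v/v DMSO).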

[5] = APR_HepG2_StressKinase_24hr: Apredica 24-hour HepG2 Assay for Stress Kinase (AID 2282922); details: HepG2 stress kinase (phospho-c-Jun) imaging, actives raise or lower the signal
How it was run: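 HepG2, 24 hr dosing, 0.39–200 uM in duplicate, 0.5% DMSO; formaldehyde fix (3.7%), 0.5% Triton X-100; anti-phospho-c-Jun + Cy3 secondary, Hoechst counterstain; ArrayScan imaging; bidirectional curve fit vs DMSO baseline.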

[6] = APR_HepG2_p53Act_72hr: Apredica 72-hour HepG2 Assay for p53 Activation (AID 2282923); details: high-content imaging, actives raise or lower the signal;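 further: average cellular p53 protein immunofluorescence intensity in HepG2 cells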
How it was run: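 HepG2 monolayers receive test compounds in duplicate at ten concentrations (0.39 through 200 uM) for 72 hr. They are then formaldehyde-fixed, antibody-labelled for p53, Hoechst-stained and imaged, with activity fitted bidirectionally versus DMSO.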

[7] = APR_HepG2_MitoMass_72hr: Apredica 72-hour HepG2 Assay for Mitochondrial Mass (AID 2282924); details: high-content imaging, actives raise or lower the signal;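 further: MitoTracker Red CMXRos stain intensity per cell imaged as mitochondrial mass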
How it was run: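 HepG2, 72 hr cmpd, 10 conc 0.39–200 uM in dup, DMSO 0.5% v/v. MitoTracker Red CMXRos 250 nM 30 min pre-fix; formaldehyde 3.7% fix 30 min RT. HCS imaging, gain/loss fit vs DMSO.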

[8] = APR_HepG2_NuclearSize_72hr: Apredica 72-hour HepG2 Assay for Nuclear Size (AID 2282925); details: high-content imaging, actives raise or lower the signal
How it was run: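 HepG2; cpd 0.39–200 uM, 10 conc, duplicate; 72 h; DMSO 0.5% v/v; fix 3.7% formaldehyde 30 min RT; Triton permeabilization; Hoechst 2 ug/mL; HCS imaging 20x; nuclear diameter; gain/loss fit vs DMSO.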

[9] = APR_HepG2_CellLoss_72hr: Apredica 72-hour HepG2 Assay for Cell Loss (AID 2282915); details: high-content imaging
How it was run: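 Cell number comes from Hoechst 33342-labelled nuclei, imaged at 20x after 3.7% formaldehyde fixation. Dosing was 0.39–200 uM, ten concentrations in duplicate, 0.5% DMSO final, for 72 h. Bidirectional fit relative to DMSO baseline.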

[10] = APR_HepG2_P-H2AX_24hr: Apredica 24-hour HepG2 Assay for H2AX Phosphorylation (AID 2282920); details: high-content imaging, actives raise or lower the signal
How it was run: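 HepG2 human liver cells were exposed for 24 hr to compounds at 0.39–200 uM in duplicate, with 0.5% v/v DMSO final. Fixed cells were immunostained for phospho-histone H2A.x plus Hoechst 33342, imaged by HCS fluorescence, and fitted bidirectionally against DMSO.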

Measured: AC50

c1nc[nH]n1
not listed: [9] | [10]
inactive: all other assays above

c1ccc(OP(Oc2ccccc2)Oc2ccccc2)cc1
active: [3] 113 µM
not listed: [9] | [10]
inactive: all other assays above

Cc1cccc(N)c1
not listed: [9] | [10]
inactive: all other assays above

ClC1=C(Cl)C2(Cl)C3C(Cl)C(Cl)CC3C1(Cl)C2(Cl)Cl (stereo not drawn)
active: [1] 108 µM | [2] 27.1 µM | [3] 53.5 µM | [4] 109 µM | [5] 96.7 µM | [6] 98.4 µM | [7] 136 µM
inactive: [8]

CCN(CC)c1ccccc1
not listed: [9] | [10]
inactive: all other assays above

CCOS(=O)(=O)OCC
not listed: [9] | [10]
inactive: all other assays above

Nc1ccc(Cl)cc1
not listed: [10]
inactive: all other assays above

O=[N+]([O-])c1ccccc1
not listed: [9] | [10]
inactive: all other assays above

O=P(Oc1ccccc1)(Oc1ccccc1)Oc1ccccc1
active: [1] 66.4 µM | [3] 62 µM | [6] 68.3 µM
not listed: [9] | [10]
inactive: all other assays above

OCC1CO1 (stereo not drawn)
not listed: [9]
inactive: all other assays above

[N-]=[N+]=[N-]
not listed: [9] | [10]
inactive: all other assays above

CC(C)(C)OOC(C)(C)C
not listed: [9] | [10]
inactive: all other assays above

CC(Cc1ccc(OCC(=O)O)cc1)NCC(O)c1csc(C(F)(F)F)n1 (stereo not drawn)
not listed: [9] | [10]
inactive: all other assays above

Cc1ccc(O)cc1C
not listed: [8] | [9] | [10]
inactive: all other assays above

CC(C)(C)c1ccc(O)cc1
not listed: [8] | [9] | [10]
inactive: all other assays above

CCOC(=O)c1ccccc1C(=O)OCC
not listed: [9]
inactive: all other assays above

Nc1ccc2ccccc2c1
active: [7] 69.8 µM
not listed: [9] | [10]
inactive: all other assays above

Cc1ccc(N)cc1N
not listed: [9] | [10]
inactive: all other assays above

CCOc1ccc(C(C)(C)COCc2cccc(Oc3ccccc3)c2)cc1
active: [9] 68.3 µM | [3] 66.6 µM
inactive: all other assays above

O=P1(N(CCCl)CCCl)NCCCO1 (stereo not drawn)
not listed: [9] | [10]
inactive: all other assays above
